# PubChem BioAssay AID504333 (National Center for Advancing Translational Sciences (NCATS), 2011)
# Out of some 360,000 compounds screened, about 16,000 (4.4%) were called active. Not shown: some 9% with an inconclusive outcome. This is one part of a sample in which actives are shown more often than they occur. Calls come from the whole dose curve; as a rule, active = well fitted inhibition curve with a large enough effect; inconclusive = small, poorly fitted or top-dose-only effect; inactive = no such curve, though single readings can be large or run the other way.
# Target: Bromodomain adjacent to zinc finger domain protein 2B (Homo sapiens) (UniProt Q9UIF8)
# Experiment: qHTS Assay for Inhibitors of BAZ2B; note: nearly all actives have a fitted effect of over 60% in size
# Conditions: AlphaScreen BAZ2B-H3K14Ac peptide displacement; series mostly up to 114 µM; activity change, negative = inhibition: at the top concentration
# Method in brief: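 Complex of BAZ2B and biotin-H3K14Ac (50 nM apiece) forms over 30 min at RT, then faces library compounds up to 110 uM for another 30 min; AlphaScreen beads added, 20 min dark incubation, luminescence read.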
# % is set by controls: 0 for no effect and ±100 for the full control effect; potency is the fitted concentration of half-maximal effect.
# Sequence of Bromodomain adjacent to zinc finger domain protein 2B (Homo sapiens) (Q9UIF8 whole entry, looked up, the tested form may be a part): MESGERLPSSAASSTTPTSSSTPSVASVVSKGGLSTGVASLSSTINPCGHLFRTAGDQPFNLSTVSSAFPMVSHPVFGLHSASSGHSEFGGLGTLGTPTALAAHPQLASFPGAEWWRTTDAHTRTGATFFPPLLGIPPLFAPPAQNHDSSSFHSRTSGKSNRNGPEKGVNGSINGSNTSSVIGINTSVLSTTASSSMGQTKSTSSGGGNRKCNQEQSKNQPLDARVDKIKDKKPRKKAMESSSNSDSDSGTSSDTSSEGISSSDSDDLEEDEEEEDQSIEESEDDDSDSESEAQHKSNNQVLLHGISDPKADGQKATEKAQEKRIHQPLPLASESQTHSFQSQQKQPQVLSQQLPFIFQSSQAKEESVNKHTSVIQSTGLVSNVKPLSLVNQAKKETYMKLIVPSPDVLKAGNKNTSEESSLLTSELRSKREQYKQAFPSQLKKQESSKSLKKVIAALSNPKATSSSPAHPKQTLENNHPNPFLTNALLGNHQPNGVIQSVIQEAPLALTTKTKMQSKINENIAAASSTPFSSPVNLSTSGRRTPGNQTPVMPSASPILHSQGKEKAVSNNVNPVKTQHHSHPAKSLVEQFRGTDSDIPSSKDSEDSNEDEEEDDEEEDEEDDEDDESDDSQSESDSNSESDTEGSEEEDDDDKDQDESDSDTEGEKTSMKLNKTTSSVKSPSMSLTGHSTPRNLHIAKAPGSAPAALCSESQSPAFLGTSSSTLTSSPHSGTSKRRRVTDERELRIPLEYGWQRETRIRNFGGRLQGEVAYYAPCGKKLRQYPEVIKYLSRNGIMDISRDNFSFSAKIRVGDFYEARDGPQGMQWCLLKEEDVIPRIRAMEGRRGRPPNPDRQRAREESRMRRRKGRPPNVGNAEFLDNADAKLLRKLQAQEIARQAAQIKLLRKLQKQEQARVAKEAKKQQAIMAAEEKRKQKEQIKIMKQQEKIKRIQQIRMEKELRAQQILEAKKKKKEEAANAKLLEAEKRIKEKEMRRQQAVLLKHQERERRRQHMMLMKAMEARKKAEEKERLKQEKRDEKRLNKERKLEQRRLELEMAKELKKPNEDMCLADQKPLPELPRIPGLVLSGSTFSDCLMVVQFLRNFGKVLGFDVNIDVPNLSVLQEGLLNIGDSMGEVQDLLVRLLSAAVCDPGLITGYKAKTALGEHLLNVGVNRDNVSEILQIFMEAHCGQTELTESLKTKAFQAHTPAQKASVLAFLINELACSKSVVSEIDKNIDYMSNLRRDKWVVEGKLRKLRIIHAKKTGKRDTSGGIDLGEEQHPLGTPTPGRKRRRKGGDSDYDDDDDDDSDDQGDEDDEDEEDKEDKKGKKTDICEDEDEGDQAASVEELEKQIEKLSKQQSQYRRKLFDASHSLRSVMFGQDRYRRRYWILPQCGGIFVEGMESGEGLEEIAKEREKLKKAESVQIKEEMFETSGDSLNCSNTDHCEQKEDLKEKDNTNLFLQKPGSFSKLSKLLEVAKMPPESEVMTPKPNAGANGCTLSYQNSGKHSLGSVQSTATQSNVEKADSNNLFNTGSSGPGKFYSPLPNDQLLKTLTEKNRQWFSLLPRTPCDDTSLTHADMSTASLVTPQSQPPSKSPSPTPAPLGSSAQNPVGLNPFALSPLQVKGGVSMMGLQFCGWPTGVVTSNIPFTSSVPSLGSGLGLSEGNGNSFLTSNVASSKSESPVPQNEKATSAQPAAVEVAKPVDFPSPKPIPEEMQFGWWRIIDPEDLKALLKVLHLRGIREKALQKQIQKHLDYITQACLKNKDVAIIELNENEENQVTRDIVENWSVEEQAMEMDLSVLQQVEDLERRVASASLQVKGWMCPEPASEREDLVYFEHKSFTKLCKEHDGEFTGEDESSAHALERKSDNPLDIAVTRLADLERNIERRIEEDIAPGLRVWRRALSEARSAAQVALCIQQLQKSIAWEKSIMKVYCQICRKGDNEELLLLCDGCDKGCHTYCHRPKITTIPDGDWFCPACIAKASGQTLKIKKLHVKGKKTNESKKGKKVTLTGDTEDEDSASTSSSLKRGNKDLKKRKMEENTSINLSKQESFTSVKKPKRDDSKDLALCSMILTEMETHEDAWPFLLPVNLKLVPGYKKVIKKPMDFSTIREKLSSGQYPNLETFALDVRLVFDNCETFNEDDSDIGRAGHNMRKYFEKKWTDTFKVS
SMILES,Potency,"activity change, negative = inhibition"
CCn1c(SCc2cccc(C(=O)O)c2)nnc1-c1ccc(Cl)cc1,–,-9.13% (inactive)
COC(=O)c1cc2occc2n1Cc1nc(-c2ccc(C)cc2)oc1C,–,-13.3% (inactive)
CCOC(=O)c1c(NC(=O)CSc2nnc(Cc3csc(N)n3)n2C)sc(C)c1C,12.6 µM (active),–
O=C(COC(=O)c1ccco1)NCc1ccc(Cl)cc1,–,-1.66% (inactive)
Cc1ccccc1-n1c(=O)c2ccccc2n(Cc2ccc(F)cc2)c1=O,–,0.401% (inactive)
Nc1nnnn1/N=C/c1cccs1,–,-1.18% (inactive)
COc1ccc(/C=C2\SC(=S)N(CC(=O)NNC(=O)c3ccncc3)C2=O)cc1,–,-3.39% (inactive)
COc1ccccc1N1CCN(CC(=O)NC(=O)NCc2ccco2)CC1,–,-3.12% (inactive)
CCN(c1ccc(NC(=O)COC(=O)CCc2nc3ccccc3n2-c2ccccc2)cc1)C(C)C,25.1 µM (active),–
COc1cc(NC(=O)c2cc(C3CC3)nc3c2c(C)nn3-c2ccccc2)cc(OC)c1,–,10.3% [at 57.1 µM] (inactive)
O=[N+]([O-])c1ccccc1S(=O)(=O)Nc1cccc2cccnc12,25.1 µM (active),–
O=c1n(Cc2cccc(C(F)(F)F)c2)c2ccccc2c2nc(-c3ccccc3)nn12,–,-0.6% (inactive)
Cc1ccc(-n2ccc(=O)c(C(=O)O)n2)cc1,–,3.19% (inactive)
CC(NC(=O)CCc1cn(Cc2ccccc2Cl)c2ccccc12)c1ccccc1 (stereo not given),–,-5.03% (inactive)
CCc1ccc(NC(=O)N2CCN(C(=O)c3nsc4ccccc34)CC2)cc1,–,5.83% (inactive)
COc1ccc(OC)c(-n2nnc(-c3nc(-c4cc(OC)c(OC)c(OC)c4)no3)c2C)c1,–,-2.45% (inactive)
COc1cccc(N2CCN(C(=O)CCCCCn3c(=O)[nH]c4ccccc4c3=O)CC2)c1,–,-17.1% (inactive)
Cc1cc(C(=O)Nc2nnc(C3CC3)s2)c(C)s1,–,0.462% (inactive)
CC(=O)Nc1ccc2nc(SCCOc3cc(C)cc(C)c3)sc2c1,–,-8.3% (inactive)
COc1ccc(OC)c(-c2csc(NC(=O)COC(=O)C3CC3)n2)c1,–,-31.5% (inactive)
CCc1ccc(NC(=O)CN2CCSc3ccc(S(=O)(=O)N4CCCC4)cc32)cc1,–,-26.5% (inactive)
Cc1ccc(Cn2c(CCCNC(=O)C3CCCCC3)nc3ccccc32)cc1,–,-12.3% (inactive)
Cc1cccc(N2CCN(C(=O)c3ccccc3NC(=O)C3CCCCC3C(=O)O)CC2)c1 (stereo not given),–,-2.25% (inactive)
Cc1cc(C(=O)Nc2cccc(C(F)(F)F)c2)c2c(C)nn(-c3cccc(F)c3)c2n1,–,18% [at 57.1 µM] (inactive)
OCCn1c(-c2ccccc2)csc1=Nc1ccccc1,11.2 µM (active),–
O=C(c1cccs1)N(C(=O)c1cccs1)c1ccccn1,–,-1.03% (inactive)
O=C(c1ccc(Br)cc1)N(Cc1cccs1)c1ccc(F)cc1,–,-3.77% (inactive)
Cc1cc(C(=O)CSc2nc(N)cc(=O)[nH]2)c(C)n1Cc1ccco1,–,-38% (inactive)
O=S(=O)(c1cccc2nonc12)N1CCN(c2cccc(Cl)c2)CC1,50.1 µM (active),–
OC(COCc1ccco1)CN1CCN(c2ccccc2)CC1 (stereo not given),89.1 µM (active),–
